The source made the active and inactive calls.
Assays:
[1] = optical density shifts of acrAB sulA E. coli – strain DRC41, OD650, 48 h, E. coli filamentation inducer project, primary screen (AID 1152); details: higher = more signal, called active from +8 up or from −8 down;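 also: E. coli MC1000 strain DRC41 lacking acrAB efflux pump and sulA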
[2] = probe aLefty1 binding on compound microarray – biochemical, small-molecule microarray, 635/667 nm fluorescence, primary screen (AID 1153); details: higher = more signal;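 also: score merges spot fluorescence with signal-to-noise ratio from the scanned slide images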
[3] = plasmodial surface anion channel blockers, osmotic lysis – cell-based, P. falciparum Indochina, OD700, 1 h, primary screen (AID 1154); details: P. falciparum Indochina infected RBC osmotic lysis, higher = more signal, called active from +8 up or from −8 down
[4] = plasmodial surface anion channel blockers, osmotic lysis – cell-based, P. falciparum Indochina, OD700, 2 h, primary screen (AID 1155);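 also: lysis reports solute entry through the parasite surface anion channel PSAC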; details: P. falciparum Indochina infected erythrocytes, higher = more signal, called active from +8 up or from −8 down
[5] = changes in parasitized red cell lysis, either direction – P. falciparum Indochina, OD700, 3 h, PSAC antagonist project, primary screen (AID 1156); details: P. falciparum-infected erythrocytes, osmotic lysis, higher = more signal, called active from +8 up or from −8 down
[6] = plasmodial surface anion channel blockers, osmotic lysis – cell-based, P. falciparum Indochina, OD700, 18 h, primary screen (AID 1157); details: P. falciparum Indochina infected erythrocytes, osmotic lysis OD700, 18 h; higher = more signal, called active from +8 up or from −8 down
[7] = S6 kinase pathway phospho-S6 level changes – cell-based, A549, cytoblot, luminescence, serum-stimulated, primary screen (AID 1158); details: 5 h, higher = more signal;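 also: serum-stimulated A549 lung adenocarcinoma cells; signal is phosphorylated S6 detected by cytoblot immunostaining with HRP secondary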
[8] = molecular target: NADPH oxidase 2 (Homo sapiens) (UniProt P04839); test: compounds shifting NOX2 Amplex Red fluorescence – cell-based, HEK293-NOX2, PMA-stimulated, NOX inhibitor project, primary screen (AID 1159); details: 45 min, higher = more signal, called active from +8 up or from −8 down; also: test concentration not given here
[9] = molecular target: NADPH oxidase 4 (Homo sapiens) (UniProt Q9NPH5); test: compounds shifting NOX4 Amplex Red fluorescence – cell-based, HEK293-NOX4, tetracycline-induced, NOX inhibitor project, primary screen (AID 1160); details: HEK293-NOX4, Amplex Red H2O2 fluorescence, 45 min; higher = more signal, called active from +8 up or from −8 down
[10] = molecular target: NADPH oxidase 5 (Homo sapiens) (UniProt Q96PH1); test: compounds shifting NOX5 Amplex Red fluorescence – cell-based, HEK293-NOX5, NOX inhibitor project, primary screen (AID 1161); details: HEK293-NOX5, ionomycin, 45 min, higher = more signal
[11] = compound effects on lung adenocarcinoma cell viability – A549, calcein-AM fluorescence, 48 h, basal, profiling panel (AID 1162); details: higher = more signal; also: test concentration not given here
[12] = compound effects on differentiated 3T3-L1 adipocyte viability – cell-based, 3T3-L1 adipocytes, calcein-AM fluorescence, 48 h, basal, profiling panel (AID 1163); details: 3T3-L1 adipocytes viability, higher = more signal; also: test concentration not given here
[13] = compound effects on hepatocellular carcinoma cell viability – HepG2, calcein-AM fluorescence, 48 h, basal, profiling panel (AID 1164); details: higher = more signal; also: test concentration not given here
[14] = compound effects on multiple myeloma cell viability – MM1S, calcein-AM fluorescence, 48 h, basal, profiling panel (AID 1165); details: higher = more signal;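 also: viability of MM1S multiple myeloma cells under basal unstimulated conditions; test concentration not given here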
[15] = calcein-AM signal in unstimulated myeloma cells – cell-based, calcein-AM fluorescence, 48 h, PK04 Diversity Set, profiling panel (AID 1166); details: RPMI8226 myeloma viability, higher = more signal;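 also: cells grown under basal conditions without added stimulus; test concentration not given here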
[16] = JC-1 mitochondrial signal, unstimulated HepG2 cells – cell-based, JC-1 fluorescence, 24 h, 100 nL compound, profiling panel (AID 1167); details: HepG2 mitochondrial potential, higher = more signal; also: test concentration not given here
[17] = JC-1 mitochondrial signal, unstimulated adipocytes – cell-based, JC-1 fluorescence, 3T3-L1 adipocytes, 24 h, 100 nL compound, profiling panel (AID 1168); details: JC-1 mitochondrial fluorescence, higher = more signal, called active from +8 up or from −8 down; also: test concentration not given here
[18] = JC-1 mitochondrial signal, unstimulated myeloma cells – cell-based, JC-1 fluorescence, RPMI8226, 24 h, 100 nL compound, profiling panel (AID 1169); details: JC-1 mitochondrial potential fluorescence, higher = more signal; also: test concentration not given here
[19] = JC-1 mitochondrial signal, unstimulated MM1S myeloma – cell-based, JC-1 fluorescence, 24 h, 100 nL compound, profiling panel (AID 1170); details: MM1S mitochondrial potential, higher = more signal; also: test concentration not given here
[20] = resazurin metabolic signal in A549 cells – cell-based, resazurin fluorescence, 24 h, PK04 Diversity Set, profiling panel (AID 1171); details: A549 viability, higher = more signal, called active from +8 up or from −8 down; also: test concentration not given here

Sequence of NADPH oxidase 5 (Homo sapiens) (Q96PH1 whole entry, looked up): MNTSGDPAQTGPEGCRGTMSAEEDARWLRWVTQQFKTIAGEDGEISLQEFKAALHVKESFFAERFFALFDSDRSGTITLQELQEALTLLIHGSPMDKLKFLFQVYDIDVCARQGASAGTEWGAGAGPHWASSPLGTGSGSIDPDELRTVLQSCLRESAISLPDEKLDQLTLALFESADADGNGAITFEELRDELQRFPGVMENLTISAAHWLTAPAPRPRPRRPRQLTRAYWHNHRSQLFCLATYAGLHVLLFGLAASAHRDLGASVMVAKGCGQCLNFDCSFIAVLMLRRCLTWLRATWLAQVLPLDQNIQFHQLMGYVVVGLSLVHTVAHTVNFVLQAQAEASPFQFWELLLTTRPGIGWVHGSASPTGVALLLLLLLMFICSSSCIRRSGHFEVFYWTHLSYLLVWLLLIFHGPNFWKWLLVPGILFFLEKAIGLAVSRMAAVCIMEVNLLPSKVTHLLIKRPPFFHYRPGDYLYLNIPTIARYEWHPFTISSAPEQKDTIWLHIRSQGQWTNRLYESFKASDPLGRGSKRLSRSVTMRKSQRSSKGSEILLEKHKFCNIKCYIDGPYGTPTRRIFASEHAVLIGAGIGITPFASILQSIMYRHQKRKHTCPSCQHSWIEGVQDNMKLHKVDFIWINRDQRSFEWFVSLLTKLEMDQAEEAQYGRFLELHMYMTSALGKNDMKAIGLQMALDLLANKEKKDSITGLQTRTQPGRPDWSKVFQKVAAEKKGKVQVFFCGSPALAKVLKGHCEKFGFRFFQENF
Sequence of NADPH oxidase 4 (Homo sapiens) (Q9NPH5 whole entry, looked up): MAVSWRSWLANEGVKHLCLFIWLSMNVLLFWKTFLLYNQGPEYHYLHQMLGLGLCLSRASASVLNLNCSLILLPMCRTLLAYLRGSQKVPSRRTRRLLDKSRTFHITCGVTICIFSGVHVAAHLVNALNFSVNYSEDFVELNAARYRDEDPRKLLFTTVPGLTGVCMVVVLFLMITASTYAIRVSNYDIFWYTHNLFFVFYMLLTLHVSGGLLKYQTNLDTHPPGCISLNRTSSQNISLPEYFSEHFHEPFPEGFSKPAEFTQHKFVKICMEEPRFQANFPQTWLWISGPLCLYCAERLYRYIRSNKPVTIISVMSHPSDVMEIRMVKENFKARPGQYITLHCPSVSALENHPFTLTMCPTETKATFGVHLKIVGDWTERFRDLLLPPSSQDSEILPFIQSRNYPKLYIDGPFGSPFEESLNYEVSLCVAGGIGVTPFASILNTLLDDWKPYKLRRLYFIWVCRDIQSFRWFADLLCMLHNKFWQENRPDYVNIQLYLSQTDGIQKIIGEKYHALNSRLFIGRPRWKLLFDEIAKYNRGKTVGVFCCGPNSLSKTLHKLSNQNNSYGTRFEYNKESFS
Sequence of NADPH oxidase 2 (Homo sapiens) (P04839 whole entry, looked up): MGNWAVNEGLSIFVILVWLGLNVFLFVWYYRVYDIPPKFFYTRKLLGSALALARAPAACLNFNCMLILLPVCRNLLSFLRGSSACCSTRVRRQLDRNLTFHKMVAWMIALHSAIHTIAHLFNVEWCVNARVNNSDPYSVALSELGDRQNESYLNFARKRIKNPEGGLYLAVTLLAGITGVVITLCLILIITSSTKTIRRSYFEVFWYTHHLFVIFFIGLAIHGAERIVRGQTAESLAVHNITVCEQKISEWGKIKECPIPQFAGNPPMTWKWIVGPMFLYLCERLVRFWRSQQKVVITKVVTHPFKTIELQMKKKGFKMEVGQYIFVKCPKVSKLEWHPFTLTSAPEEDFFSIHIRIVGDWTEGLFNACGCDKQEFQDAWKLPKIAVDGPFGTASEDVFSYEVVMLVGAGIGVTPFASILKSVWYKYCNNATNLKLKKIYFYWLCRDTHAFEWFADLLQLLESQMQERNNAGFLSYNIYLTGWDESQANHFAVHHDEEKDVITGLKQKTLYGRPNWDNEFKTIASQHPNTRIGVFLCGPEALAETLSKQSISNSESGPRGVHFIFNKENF

Row | SMILES | z-score [1] | composite z-score [2] | z-score [3] | z-score [4] | z-score [5] | z-score [6] | z-score [7] | z-score [8] | z-score [9] | z-score [10] | z-score [11] | z-score [12] | z-score [13] | z-score [14] | z-score [15] | z-score [16] | z-score [17] | z-score [18] | z-score [19] | z-score [20]
1 | O=C1O[C@H](c2ccccc2)[C@H](c2ccccc2)N2[C@H]1[C@@H](C(=O)N1CCCCCCC1)[C@]1(C(=O)Nc3ccc(C#CC4(O)CCCCCC4)cc31)[C@H]2c1ccc(O)cc1 | 0.507 (inactive) | 2.47 | 0.839 (inactive) | 0.222 (inactive) | 1.34 (inactive) | 0.491 (inactive) | 0.148 | 1.33 (inactive) | 0.803 (inactive) | 1.17 | 0.792 | -0.597 | 1.68 | -0.845 | -1.59 | -0.806 | 0.212 (inactive) | -0.613 | -0.515 | 0.0109 (inactive)
2 | C=C[C@@H](C)[C@H](O)c1ccc(OCCO)cc1 | 0.227 (inactive) | -0.193 | 1.79 (inactive) | 0.833 (inactive) | 0.485 (inactive) | 0.402 (inactive) | -0.198 | -0.613 (inactive) | -0.311 (inactive) | 0.394 | 0.283 | 0.154 | -0.0484 | 0.0554 | -0.289 | 1.2 | 0.0591 (inactive) | 0.948 | -0.612 | -0.0272 (inactive)
3 | O=C(NCCN1CCOCC1)[C@@H]1c2ccccc2C(=O)N(Cc2ccccc2)[C@H]1c1ccc(CO)cc1 | 0.347 (inactive) | -0.101 | 1.23 (inactive) | -0.222 (inactive) | 0.766 (inactive) | -0.0161 (inactive) | -0.214 | -1.71 (inactive) | -0.652 (inactive) | -2.89 | 0.178 | -0.323 | 0.225 | -0.593 | 0.137 | 2.07 | 0.422 (inactive) | -0.78 | -0.218 | 1.59 (inactive)
4 | COc1ccc([Si](C)(C)[C@H]2[C@H](CCO)O[C@@]3(C(=O)N(Cc4ccccc4)c4ccc(N5C(=O)c6ccccc6Oc6ccccc65)cc43)[C@@H]2C)cc1 | 0.503 (inactive) | 0.121 | 3.46 (inactive) | 1.45 (inactive) | 0.354 (inactive) | 1.19 (inactive) | 0.314 | -1.35 (inactive) | 1.42 (inactive) | 0.269 | -1.01 | 0.271 | -3.26 | -1.7 | -3.51 | 0.0091 | -0.404 (inactive) | -0.896 | -1.53 | -2.28 (inactive)
5 | CC(C)[C@H]1NC(=O)[C@@]23C(=O)N[C@@H](Cc4ccccc4)C2[C@H](C)[C@@]2(C)O[C@H]2C3/C=C/C/C=C\CNC(=O)[C@H](Cc2ccccc2)NC1=O (stereo not given in full) | -0.306 (inactive) | 0.284 | 1.48 (inactive) | 0.491 (inactive) | 0.137 (inactive) | 0.476 (inactive) | -0.324 | 0.155 (inactive) | 1.05 (inactive) | 1.1 | 0.716 | -0.144 | 0.42 | -1.08 | -1.39 | 0.5 | -0.769 (inactive) | -0.132 | 0.623 | -0.739 (inactive)
6 | COc1ccc(C(O)C2C=CC3C(=O)N(c4ccccc4)C(=O)C3N2Nc2ccccc2F)cc1 (stereo not given) | -1.19 (inactive) | 0.167 | 4.67 (inactive) | 1.33 (inactive) | 0.0183 (inactive) | 0.635 (inactive) | -0.331 | -1.34 (inactive) | -3.63 (inactive) | -1.7 | -0.775 | 0.406 | -0.596 | -0.808 | -2.08 | -0.334 | -0.149 (inactive) | -0.288 | -0.855 | 0.21 (inactive)
7 | C=CCC(OC(C)=O)[C@@H]1[C@@H](N(Cc2ccc(-c3ccccc3)cc2)C(=O)Cc2ccc(F)cc2)c2cc(OCCCO)ccc2N1C(=O)Cc1ccc2ccccc2c1 (stereo not given in full) | 0.882 (inactive) | 0.0774 | 1.84 (inactive) | 0.791 (inactive) | -0.205 (inactive) | 0.381 (inactive) | -0.199 | 0.587 (inactive) | 0.512 (inactive) | 1.88 | 0.234 | -0.246 | 0.646 | -0.177 | 0.0473 | 2.19 | -0.321 (inactive) | -0.909 | 0.89 | 1.05 (inactive)
8 | CO[C@H]1O[C@H](CO)[C@@H](OC(=O)Nc2ccc(C#N)cc2)[C@@H]2OC(=O)[C@H](Cc3cccc(Br)c3)C/C=C/C[C@@H](Cc3cccc(Br)c3)C(=O)O[C@@H]12 | 0.766 (inactive) | 0.941 | 1.52 (inactive) | -0.178 (inactive) | 0.842 (inactive) | 0.558 (inactive) | -0.257 | -1.59 (inactive) | 0.311 (inactive) | -0.214 | 1.31 | 0.685 | 1.29 | -1.71 | -0.487 | 1.73 | 1.74 (inactive) | -0.579 | -0.935 | -2.28 (inactive)
9 | O=C1[C@@H]2[C@@H](CC(COc3ccccc3)=C3[C@@H](CCc4ccccc4)OB(O)C[C@@H]32)C(=O)N1Cc1ccccc1 | -1.45 (inactive) | 0.0089 | 11.2 (active) | 2.04 (inactive) | -0.791 (inactive) | 0.82 (inactive) | 0.17 | -0.0449 (inactive) | -0.128 (inactive) | -0.199 | -0.607 | -0.141 | -0.752 | -3.22 | -4.09 | -0.851 | 0.453 (inactive) | -1.07 | 0.253 | -0.0787 (inactive)
